PubChem BioAssay (NCI)
About 83,000 compounds went through this panel and 20% of them were active in at least one assay; those are over-represented in the sample as a whole.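 A percent growth of 40 corresponds to 60% growth inhibition; 0 means no net growth; -100 means all cells died. Active threshold: below 10.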 Values without a mark were called inactive. Calls of active or inactive are those of the source.

These compounds were tested on UACC-257 melanoma (assay: NCI-60 one-dose screen, 48 h (100 = growth as untreated, 0 = no growth, -100 = all killed)). Conditions: 10 µM unless noted.
With `O=C(Nc1ccc(NC(=O)c2cc(=O)[nH]c3ccccc23)cc1)Nc1cccc(C(F)(F)F)c1` the growth was 80.5%.
Work on `CCN(CC)CCCN1C(=O)c2c(c(C)c3c(oc4cc(O)ccc43)c2C)C1=O` yielded a growth of 94.5%.
Work on `COc1cc(OC)cc(C2=C3CC[C@@H]4[C@H](CC[C@]5(C)C(=O)CC[C@@H]45)C3=CC3C(O)c4cccnc4N4C(=O)COC234)c1` (stereo not given in full) yielded a growth of 98.1%.
With `Oc1ccc(CN2CCC(N3CCCCC3)CC2)c2cccnc12` the growth was 21%.
For `CN(C)CC(=O)Nc1ccc2ncnc(Nc3ccc(Oc4cccc(C(F)(F)F)c4)c(Cl)c3)c2c1`, the growth was 85.6%.

The compounds below were run on M14 melanoma in the same assay as above. Conditions: 10 µM unless noted.
In the case of `COC(=O)c1ccc2c(c1)C(=O)c1c-2n(CCCN)c(=O)c2cc([N+](=O)[O-])ccc12`, the growth is reported as -100% (active).
`O=C(Nn1c2c(sc1=Nc1ccccc1)C(=O)c1ccccc1C2=O)c1cc2ccc1CCc1ccc(cc1)CC2` was tested, and the growth was 4.14% (active).
Compound `O=C(CN1C(=O)CCC1=O)Nc1ncc(Cc2ccc(F)cc2)s1` has a growth of 103%.
With `Nc1ncnc2c1N=C(c1ccc(Cl)cc1)CC(c1ccc3c(c1)OCO3)N2` (stereo not given) the growth was 118%.
`N#C/C(=C/c1ccc([N+](=O)[O-])cc1)n1nnc2cc(F)c(F)cc21` gave a growth of 70.1%.
In the case of `COc1ccc(C(=O)Nc2ncc(Cc3ccc(F)cc3)s2)cc1`, the growth is reported as 16.4%.
For `CCN1CCN(Cc2cn(CC(=O)Nc3ccc4c(ccn4Cc4ccccc4)c3)nn2)CC1`, the growth was 98.7%.
In the case of `CCOC(=O)C1=C(NC)OCC1=O`, the growth is reported as 102%.
With `CC(=O)c1cc(O)c2ccccc2c1O` the growth was 105%.
With `CC1(C)CC[C@]2(c3nnc(-c4ccncc4)o3)CC[C@H]3C(=CC[C@H]4[C@@]3(C)CC[C@H]3C(C)(C)C(=O)CC[C@]43C)[C@@H]2C1` the growth was 84%.
Work on `CC(C)(C)n1cc(-c2ccnc(NCCCNS(=O)(=O)c3ccc(F)cc3)c2)c(-c2cccc(F)c2)n1` yielded a growth of 53.8%.
`COc1cc(CNS(=O)(=O)c2ccc(C)cc2)ccc1OCc1cn(-c2ccc(Br)cc2)nn1` gave a growth of 106%.
In the case of `Cc1ccc(-c2csc(NC(=O)CN3CCN(c4cc5c(cc4F)c(=O)c(C(=O)O)cn5C4CC4)CC3)n2)cc1`, the growth is reported as 23%.
`CCCCCCCCCCCCCCCCCCOc1ccccc1CC(=O)OCC[N+]1(C)CCCC1` gave a growth of 20.7%.
For `COc1ccc(-c2nc(/C=C3\SC(=NCc4ccccc4)NC3=O)c3ccccn23)cc1`, the growth was -95.7% (active).
`COc1ccc2c3c([nH]c2c1)C(=O)c1nc(C)ccc1C3=O` showed a growth of 19%.
For `CN(CCOc1ccc(C#N)cc1)CCOc1ccc(C#N)cc1`, the growth was 65.2%.
In the case of `CCN1C(=O)N(CC)C2C1NN=c1s/c(=C\c3cccc([N+](=O)[O-])c3)c(=O)n12` (stereo not given), the growth is reported as 12.2%.
Work on `O=C(CCCCCCN1CC(=O)N2[C@H](c3cc(Br)cs3)c3[nH]c4ccccc4c3C[C@H]2C1=O)NO` yielded a growth of 37.2%.
With `Cc1ccc(/C=C2\CN(C(=O)OC(C)(C)C)C/C(=C\c3ccc(C)cc3)C2=O)cc1` the growth was 43%.
Work on `CN(C)CCNC(=O)c1cccc(-c2cnc3ccc(-c4ccc5c(c4)OCO5)nn23)c1` yielded a growth of 67.7%.
Compound `Cn1c(=O)c2c(nc(NC3=NS(=O)(=O)c4ccccc43)n2CC(=O)N2CCc3ccccc32)n(C)c1=O` has a growth of 89.1%.
Work on `Cc1ccc(NC(=S)NNC(=S)NNc2ccccc2)cc1C` yielded a growth of 115%.
In the case of `C=CCn1c(SCC(=O)Nc2ccc(C(=O)/C=C/c3cc4cc(OC)ccc4nc3Cl)cc2)nnc1-c1ccc(Br)cc1`, the growth is reported as 90.1%.
`CCCC(=O)NC(c1ccc2c(c1)OCO2)c1ccc2cccnc2c1O` (stereo not given) was tested, and the growth was 4.9% (active).
In the case of `c1ccc(C2=NN[C@H](c3cn(-c4ccccc4)nc3-c3ccccc3)C2)cc1`, the growth is reported as 45.6%.
For `C[C@@H]1CCC[C@H]1CC(N)C(=O)O` (stereo not given in full), the growth was 98.8%.
With `O=C1c2cccnc2C(=O)c2c1c(C(=O)NCCCN1CCCCC1)c1ccccn21` the growth was -88.1% (active).
With `CCCCCCCCn1ccc2cc(NC(=O)Cn3cc(CN4CCCCC4)nn3)ccc21` the growth was -79.8% (active).
`COC(C(=O)[C@@H](O)[C@@H](C)O)[C@@H]1Cc2cc3cc(O[C@H]4C[C@@H](O[C@H]5C[C@@H](O)[C@H](O)C(C)O5)[C@H](O)C(C)O4)c(C)c(O)c3c(O)c2C(=O)[C@H]1O[C@H]1C[C@@H](O[C@H]2C[C@@H](O[C@H]3C[C@@H](O)[C@H](OC)C(C)O3)[C@@H](O)C(C)O2)[C@H](O)C(C)O1` (stereo not given in full) was tested, and the growth was -17.9% (active).
`CCCCN1C(=O)/C(=c2\sc3n(c2=O)C2C(NN=3)N(CC)C(=O)N2CC)c2ccccc21` (stereo not given) was tested, and the growth was 6.24% (active).
For `COc1ccc2c(O)c(/C=C3\N=Nc4ncccc43)oc2c1C[C@H]1CCNC[C@H]1F`, the growth was -40.9% (active).
For `COc1ccc2c(O)c(/C=C3\N=Nc4ccccc43)oc2c1C[C@@H]1CCNC[C@H]1F`, the growth was 51.6%.
`COc1ccc(N2CCC(=O)NC2=S)cc1` showed a growth of 98.7%.
In the case of `CC(=O)OCc1nc(C#N)c(N(C)C)o1`, the growth is reported as 99.8%.
`O=C(Nc1ccc(NC(=O)c2cc(=O)[nH]c3ccccc23)cc1)Nc1cccc(C(F)(F)F)c1` gave a growth of 69.9%.
For `CCN(CC)CCCN1C(=O)c2c(c(C)c3c(oc4cc(O)ccc43)c2C)C1=O`, the growth was -88.8% (active).
Work on `COc1cc(OC)cc(C2=C3CC[C@@H]4[C@H](CC[C@]5(C)C(=O)CC[C@@H]45)C3=CC3C(O)c4cccnc4N4C(=O)COC234)c1` (stereo not given in full) yielded a growth of 104%.
For `Oc1ccc(CN2CCC(N3CCCCC3)CC2)c2cccnc12`, the growth was 30.3%.
For `CN(C)CC(=O)Nc1ccc2ncnc(Nc3ccc(Oc4cccc(C(F)(F)F)c4)c(Cl)c3)c2c1`, the growth was 59.5%.
